# Pol kappa inh = blocks human DNA polymerase kappa activity; Q9UBT6; purified Pol kappa, fluorescent DNA synthesis assay, 10 min; Potency, µM (titrated, usually from 107 µM), for the others: at the top dose activity, negative = inhibition, usual class: inhibitors; hit rate 0.53% among 400,000; further: on the % scale 0 is the no-effect control and ±100 the full control effect
#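 Pol kappa 10 nM + cpd, 15 min RT; start w/ substrate 50 nM final; fluorescence kinetic read, 0 and 10 min. Neg ctrl: buffer, no enzyme.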
# FEN1 inhibitor = human FEN1 inhibition; P39748; Recombinant FEN1 flap cleavage, fluorescence, 15 min; Potency, µM (titrated, usually from 114 µM), inactives show at the top dose activity change, negative = inhibition, hits mostly inhibitors; hit rate 0.35% among 390,000; AID 588795; further: on the % scale 0 is the no-effect control and ±100 the full control effect; nearly all actives have a fitted effect of over 65% in size
#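 Compounds are tested as a concentration series against 10 nM FEN1; after a 15 min room-temperature preincubation, 50 nM substrate starts cleavage, with plate reads at 0 and 15 min. Normalized responses are fitted by a Hill equation.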
# Pol beta inh = DNA polymerase beta (human) inhibition; P06746; Pol beta primer extension/strand displacement, fluorescence kinetic; Potency, µM (highest dose often 114 µM), for the others: at the highest dose activity change, negative = inhibition, most hits filed as inhibitors; hit rate 1.3% among 340,000; AID 485314; further: on the % scale 0 is the no-effect control and ±100 the full control effect
#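 Curves were derived by four-parameter Hill fits of normalized qHTS data. The kinetic fluorescent primer-extension read was taken at 0 and 10 min after 50 nM substrate, following a 15 min room-temperature preincubation of 10 nM enzyme with compounds.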
# Pol eta inh = DNA polymerase eta (human) inhibition. hit rate 1.2% among 390,000. recombinant Pol eta, fluorescent DNA replication assay. Q9Y253. Potency, µM (series often up to 114 µM), for the others: at the highest dose activity change, negative = inhibition, hits mostly inhibitors; further: on the % scale 0 is the no-effect control and ±100 the full control effect
#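 Fluorescent replication assay: 50 nM final substrate added after a 15 min room-temperature compound preincubation with 10 nM enzyme. Signal taken at 0 min and again at 10 min.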
# Pol iota inh = inhibitors of human DNA polymerase iota | hit rate 1% among 390,000 | Pol iota fluorescent replication assay, 10 min | AID 588590 | Q9UNA4 | Potency, µM (titrated, usually from 115 µM), inactives show top-dose activity, negative = inhibition, actives largely listed as inhibitors
# Target sequence (Q9UNA4 whole entry, looked up): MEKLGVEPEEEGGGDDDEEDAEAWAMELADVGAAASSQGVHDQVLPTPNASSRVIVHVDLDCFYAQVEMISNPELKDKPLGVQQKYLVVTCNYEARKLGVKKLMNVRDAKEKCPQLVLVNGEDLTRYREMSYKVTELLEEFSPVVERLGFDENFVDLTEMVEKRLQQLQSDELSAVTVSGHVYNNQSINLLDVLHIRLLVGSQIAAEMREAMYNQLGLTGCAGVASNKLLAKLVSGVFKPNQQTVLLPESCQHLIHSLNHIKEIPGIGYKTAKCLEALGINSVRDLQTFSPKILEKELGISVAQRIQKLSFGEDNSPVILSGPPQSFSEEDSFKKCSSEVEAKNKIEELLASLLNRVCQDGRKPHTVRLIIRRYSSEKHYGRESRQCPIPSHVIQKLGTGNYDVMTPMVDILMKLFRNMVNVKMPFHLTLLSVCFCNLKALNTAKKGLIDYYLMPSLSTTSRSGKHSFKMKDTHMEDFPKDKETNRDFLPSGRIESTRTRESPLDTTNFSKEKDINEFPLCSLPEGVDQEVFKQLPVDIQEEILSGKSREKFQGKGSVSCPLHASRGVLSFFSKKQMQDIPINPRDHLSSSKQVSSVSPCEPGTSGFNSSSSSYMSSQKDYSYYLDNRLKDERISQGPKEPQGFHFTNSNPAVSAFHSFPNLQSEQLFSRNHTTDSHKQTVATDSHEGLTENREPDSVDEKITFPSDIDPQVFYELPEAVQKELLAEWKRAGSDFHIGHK
#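 Pol iota at 10 nM preincubated 15 min with compounds at room temperature; reaction started with fluorescent substrate, 50 nM final. Fluorescence read kinetically at 0 and 10 min; buffer-only wells as negative control.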
# WRN inhibitor = inhibitors of human WRN helicase; Potency, µM (titrated, usually from 114 µM), for the others: at the highest dose activity change, negative = inhibition, most hits filed as inhibitors; WRN helicase unwinding, fluorescent forked duplex, kinetic; hit rate 0.46% among 360,000; Q14191; further: on the % scale 0 is the no-effect control and ±100 the full control effect; nearly all actives have a fitted effect of over 55% in size
#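 Primary qHTS, 1536-well format. 20 nM WRN + compound, 15 min RT; start with 100 nM forked fluorophore/quencher duplex, 2 mM ATP (final); kinetic read ex 525/em 598 nm.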
# * = called active by the depositor; ? = inconclusive; . = no result shown; ! = not confirmed by another sample; [ ] = another dose, or the depositor's remark. Sampled rows, rich in hits. Any-hit rate of the full collection: about 2.4%. The call rests on the fitted dose curve; in most records, active means well fitted curve in the direction sought with a large enough effect; inconclusive means small, poorly fitted or top-dose-only effect, or another doubt; inactive means no such curve, though single readings can be large; an effect the other way counts as inactive or inconclusive. Potency means the concentration at half of the fitted maximal effect.
SMILES,Pol kappa inh,FEN1 inhibitor,Pol beta inh,Pol eta inh,Pol iota inh,WRN inhibitor
NS(=O)(=O)c1ccc(NC(=O)COc2cccc3ccccc23)cc1,-6%,-2%,-19%,79µM*,89µM*,?
COc1ccc(C2=C(C)C(N3CCN(C(=O)c4ccco4)CC3)=NS2(=O)=O)cc1,-35%,-7%,50µM*,-1%,?,-1%
C[C@H]1C=CC(=O)C[C@H]1c1c(F)cccc1Cl,-3%,15%,.,.,-23%,.
CCc1ccc(NS(=O)(=O)c2c(-c3ccccc3)csc2C(=O)OC)cc1,0%,-17%,-11%,-27%,25%,.
CN(CC(=O)O)c1ccc(/C=C2\C=Cc3ccccc32)cc1,56µM*!,-1%,.,.,50%,.
COc1ccccc1CNC(=O)c1cccc(-c2ccccc2OC)n1,-14%,.,.,.,.,.
O=C(COc1ccc2ccccc2c1)Nc1cccc(C(=O)Nc2ccccc2C(=O)O)c1,-7%,-17%,10%,28µM*,-6%,?
N#Cc1ccsc1NC(=O)CSc1nncs1,-27%,-5%,.,40µM*,?,-11%
Cn1ncc(C#N)c1/N=C/N1CCCC1,7%,8%,89µM*,-6%,-4%,1%
COc1cc(/C=C(\C#N)c2nc3ccccc3[nH]2)cc(Cl)c1OCc1ccccc1Cl,-8%,15%,3.2µM*,?,69%,.
COc1ccc(-c2nc3ccccc3c(=O)n2N)cc1,-12%,-5%,56µM*,9%,20%,-3%
OCCN=c1cc(-c2ccccc2)oc2ccc(Cl)cc12,-8%,?,89µM*,2%,?,-5%
Cc1ccc(NC(=O)CSc2nc3ccccc3nc2Cc2ccccc2)c(C)c1,0%[60.1 µM],-7%,0%,-16%,28%,.
COc1ccc(/C=C/C(=O)c2c(O)c(OC)c3occc3c2OC)cc1OC,9%,2%,.,.,-11%,.
CC1(C#CC[N+]2(C)CCCCC2)CCC2C(O1)c1ccccc1OC2(C)C (configuration not stated),5%,2%,0%,-10%,40µM*,4%
O=C(O)COc1ccccc1/C=N/NC(=O)COc1ccc(-c2ccccc2)cc1,-1%,?,?,50µM*,-7%,?
COC(=O)C1=C(C)NC(C)=C(C(=O)OCCCN2CCC(c3ccccc3)(c3ccccc3)CC2)[C@H]1c1cccc([N+](=O)[O-])c1,-13%[19.4 µM],.,.,.,.,.
Cc1ccc(C)c(N2CCN(C(=O)Cn3c(-c4cccs4)cc4ccccc43)CC2)c1,-15%,-11%,3%,-20%,8%,.
CCN1C(=O)/C(=C/C=C2/Sc3ccccc3N2CCO)SC1=S,-3%,0%,0%,-8%,?,-6%
O=C(/C=C/c1ccc2c(c1)OCO2)c1cccs1,-9%[19.4 µM],.,.,.,.,.
CCCCC(C)/C=C(C)/C=C(\C)C(=O)NC1=CC(O)(/C=C/C=C/C=C/C(=O)NC2=C(O)CCC2=O)C2OC2C1=O (configuration not stated),27µM*,.,.,.,.,.
CN(C)c1ccc(N=Cc2cccc3ccccc23)cc1,-26%,-2%,.,.,15%,.
CC(=O)c1c(CC(=O)O)[nH]n(-c2nc3ccccc3s2)c1=O,?,-23%,32µM*,50µM*,?,?
Cn1c(N)c(C(=O)COC(=O)c2cc(-c3ccco3)nc3ccccc23)c(=O)n(Cc2ccccc2)c1=O,.,.,20µM*,.,.,.
CC(C)=CCC/C(C)=C/CC/C(C)=C/CSCC(=O)O,2%[19.4 µM],.,.,.,.,.
O=C(Nc1nc(-c2ccco2)c(-c2ccco2)s1)c1ccc(F)cc1F,50µM*,?,.,?,?,?
Oc1ccc(Nc2nc(NCC3CCCO3)c3ccccc3n2)cc1 (configuration not stated),-26%,?,?,-13%,-3%,35µM*

# Assay outcomes (PubChem BioAssay)
